# In the library only some 2.4% were active in any assay of this set; here they are far more common.
# POLI inh = blocks human DNA polymerase iota activity | Q9UNA4 | Pol iota fluorescent replication assay, 10 min | Potency, µM (series often up to 115 µM), actives largely listed as inhibitors | hit rate 1% among 390,000
#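 Pol iota at 10 nM preincubated 15 min with compounds at room temperature; reaction started with fluorescent substrate, 50 nM final. Fluorescence read kinetically at 0 and 10 min; buffer-only wells as negative control.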
# Pol eta inh = DNA polymerase eta (human) inhibition; recombinant Pol eta, fluorescent DNA replication assay; Potency, µM (doses to about 114 µM), most hits filed as inhibitors; hit rate 1.2% among 390,000
# Target sequence (Q9Y253 whole entry, looked up): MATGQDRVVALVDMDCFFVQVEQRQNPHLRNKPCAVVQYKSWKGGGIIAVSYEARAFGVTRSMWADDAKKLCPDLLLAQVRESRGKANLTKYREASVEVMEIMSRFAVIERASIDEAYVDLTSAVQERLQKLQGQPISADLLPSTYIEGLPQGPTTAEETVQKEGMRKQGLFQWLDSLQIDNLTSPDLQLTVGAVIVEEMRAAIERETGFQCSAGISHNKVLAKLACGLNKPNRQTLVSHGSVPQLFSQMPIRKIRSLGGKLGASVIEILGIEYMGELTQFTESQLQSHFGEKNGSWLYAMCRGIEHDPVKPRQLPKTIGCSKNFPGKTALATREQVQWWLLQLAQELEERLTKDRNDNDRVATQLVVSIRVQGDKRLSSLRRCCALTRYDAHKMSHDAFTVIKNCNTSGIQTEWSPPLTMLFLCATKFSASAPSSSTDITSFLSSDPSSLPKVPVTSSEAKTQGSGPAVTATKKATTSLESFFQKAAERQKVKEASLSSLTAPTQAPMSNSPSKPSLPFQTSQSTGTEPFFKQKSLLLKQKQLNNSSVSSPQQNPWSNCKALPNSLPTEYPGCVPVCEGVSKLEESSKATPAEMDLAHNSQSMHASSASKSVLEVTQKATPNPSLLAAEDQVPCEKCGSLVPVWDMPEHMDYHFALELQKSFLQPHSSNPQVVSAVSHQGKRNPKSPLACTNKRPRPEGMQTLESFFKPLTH
#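 Pol eta at 10 nM preincubated with compounds 15 min at room temperature; reaction started with fluorescent substrate (50 nM final) and read kinetically at 0 and 10 min.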
# Pol beta inh = inhibitors of human DNA polymerase beta | Pol beta primer extension/strand displacement, fluorescence kinetic | Potency, µM (titrated, usually from 114 µM), usual class: inhibitors | hit rate 1.3% among 340,000 | AID 485314
#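 Pol beta (10 nM) and compounds were preincubated 15 min at room temperature, then 50 nM substrate (final) started primer extension/strand displacement. Reads were taken at 0 and 10 min; concentration-response data were fitted to a four-parameter Hill equation.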
# WRN helicase inh = inhibitors of human WRN helicase. Q14191. WRN helicase unwinding, fluorescent forked duplex, kinetic. Potency, µM (titrated, usually from 114 µM), usual class: inhibitors. hit rate 0.46% among 360,000. AID 651768; also: nearly all actives have a fitted effect of over 55% in size
#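 Fluorescence dequenching readout, ex 525 nm/em 598 nm, kinetic mode: forked duplex DNA (100 nM final) with adjacent fluorophore and quencher unwound by WRN (20 nM final) with 2 mM ATP. Compound preincubation 15 min, room temperature.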
# POLK inh = DNA polymerase kappa (human) inhibition. Q9UBT6. hit rate 0.53% among 400,000. AID 588579. purified Pol kappa, fluorescent DNA synthesis assay, 10 min. Potency, µM (series often up to 107 µM), usual class: inhibitors
#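 First, compounds were pin-transferred onto 10 nM Pol kappa. After 15 min at room temperature, substrate was added to 50 nM final. Fluorescence was then measured kinetically at 0 and 10 min.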
# FEN1 inh = blocks human flap endonuclease 1 | P39748 | Recombinant FEN1 flap cleavage, fluorescence, 15 min | Potency, µM (top dose mostly 114 µM), actives largely listed as inhibitors | hit rate 0.35% among 390,000; also: nearly all actives have a fitted effect of over 65% in size
#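 FEN1 at 10 nM preincubated with compounds 15 min at room temperature, then flap DNA substrate added at 50 nM final. Signal read at 0 and 15 min; concentration-response fitted with four-parameter Hill equation.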
# Hits are given with their value; . = inactive; ? = inconclusive; / = no result given; ! = repeats disagree; [ ] = another dose, or the depositor's remark. Calls follow the shape of the dose curve; as a rule, active = well fitted curve in the direction sought with a large enough effect; inconclusive = small, poorly fitted or top-dose-only effect, or another doubt; inactive = no such curve, though single readings can be large; an effect the other way counts as inactive or inconclusive.
SMILES,POLI inh,Pol eta inh,Pol beta inh,WRN helicase inh,POLK inh,FEN1 inh
COc1cccc(/C=C/c2nc3ccccc3nc2/C=C/c2cccc(OC)c2OC)c1OC,.,/,/,/,.,.
CCc1cccc(NC(=O)c2ccc(Cn3c(=O)[nH]c4ccsc4c3=O)cc2)c1,.,?,45µM,.[11.6 µM],.,.
COc1ccc(/C=N/Nc2nncn2N)cc1Br,8.9µM,.,.,.,.,.
Cc1ccc2nc(SCC(=O)NCCc3ccccc3)nc(=O)n2c1,.,.,/,.,.,.
Cc1csc2nc(COC(=O)c3cccc(NC(=O)COc4ccccc4Cl)c3)cc(=O)n12,.,.,.,/,.,.
NS(=O)(=O)Nc1c(Br)cc(Br)c2cccnc12,25.1µM,/,/,/,.,?
CCCCCCc1cc2cc(C(N)=O)c(=N)oc2cc1O,/,/,31.6µM,/,/,/
Cc1csc(NC(=O)CSc2nc3[nH]c(=O)cc(O)c3s2)n1,.,28µM,/,.,.,.
CCOC(=O)c1cnc2nc(NCc3ccc(OC)c(OC)c3)[nH]n2c1=O,?,20µM,35µM,.,.,.
O=c1[nH][nH]c(=S)n1C1CCCCC1,.,.,.,56.2µM,.,?
Cc1c(C(=O)NCc2ccc(F)cc2)sc2nc(-c3ccc(F)cc3)cn12,.,.,.,/,.,.
O=C(Nc1nc(-c2ccco2)c(-c2ccco2)s1)C1CCC1,?,25µM,?,?,?,.
Cc1cc(C)c2c(=O)[nH]c(SCC(=O)c3ccc(C)c(C)c3)nc2n1,.,.,18µM,.,.,.
COc1ccccc1N1CCN(C(=O)c2ccc(C(C)(C)C)cc2)CC1,?,.,?,50µM,.,.
CCOc1ccc(Nc2sc(C(=O)c3ccc4c(c3)OCO4)c(N)c2S(=O)(=O)c2ccc(C)cc2)cc1,.,.,.,/,.,.
O=C(Nc1ccc(N2CCN(c3ccc(O)cc3)CC2)cc1)Oc1ccccc1,.,.,.,.,.,.
COc1ccc(NCc2ccc([N+](=O)[O-])s2)c(OC)c1,.,?,22µM,.,.,?
CCc1ccc(-n2nnnc2SCC(=O)Nc2ccc(NC(C)=O)cc2)cc1,.,.,.,.,.,.
O=C(COC(=O)c1cc(-c2ccc(Cl)s2)nc2ccccc12)NCc1ccco1,?,20µM,.,35µM,.,.
Cc1ccc(C(=O)N/N=C/c2ccc([N+](=O)[O-])s2)cc1,?,.,28.2µM,.,.,.
C/C(=N\NC(=O)c1cc(C)nc2ccccc12)c1ccco1,.,.,?,.,.,.
CC(=O)Nc1ccc(S(=O)(=O)Nc2nc3ccccc3nc2Nc2ccc(O)c(C(=O)O)c2)cc1,20µM,.,.,.[11.6 µM],79µM,?
Cc1ccc(NC(=O)c2cc3c([nH]c2=O)CC(C)(C)CC3=O)cc1,?,/,/,/,.,.
COc1ccc(C(=O)Nc2nc(-c3nnn(-c4ccc(C(C)C)cc4)c3C)ns2)cc1,.,.,.,/,.,?
C#CCOCCOCCOCCNc1nc(N2CCN(C(=O)CCCCCCCCCCNC(=O)[C@H]([C@@H](C)CC)n3cc(CCCCN=C(N)N)nn3)CC2)nc(N2CCN(C(=O)CCCCCCCCCCNC(=O)[C@@H]([C@H](C)O)n3cc(C)nn3)CC2)n1,?,?,/,56µM,?,25µM
SMILES,POLI inh,Pol eta inh,Pol beta inh,WRN helicase inh,POLK inh,FEN1 inh
O=c1cc(-c2ccc(O)cc2)oc2c1ccc1ccccc12,.,56µM,/,.,.,.
COc1ccc(/C=C2\SC(=Nc3ccccc3Cl)NC2=O)c(OC)c1,/,.,/,.,/,/
Brc1ccc(C2C=Cc3ccccc32)cc1 (stereo not given),.,/,/,/,.,.
COc1cccc(NC(=O)CN(C)CC(=O)NCc2ccco2)c1,.,.,/,.,.,.
CCS(=O)(=O)C1=NSC2=NC(=O)/C(=C\c3ccc(OC(=O)c4ccco4)c(OC)c3)C(=N)N21,?,?,.,.,.,.
C#Cc1ccc([C@H]2C=C(C(=O)OCC=C)O[C@@H](OCc3ccc(CO)cc3)C2)cc1,?,28µM,/,.,?,?
COc1cccc(Cn2c(SCC(=O)N3CCN(c4ccc(F)cc4)CC3)nc3ccccc32)c1,.,.,.,/,.,.
Cc1cc(N)c2cc(NC(=O)Nc3ccc4nc(C)cc(N)c4c3)ccc2n1,/,/,/,/,6.3µM,/
COc1cc(/C=N/NC(=O)c2cccnc2)ccc1OCC(=O)Nc1ccc(C)cc1,?,?,13µM,.,?,.
COc1ccccc1N1CCN(C(=O)N2CCOCC2)CC1,89µM,.,.,.,.,.
COC(=O)c1ccc(CCc2cc(O)ccc2O)cc1,.,.,/,56.2µM,.,.
CCc1ccc(CNC(=O)c2cc3c(=O)n(Cc4cccs4)ccc3nc2C)cc1,?,.,50µM,/,.,.
O=C1Nc2ccccc2Oc2cc([N+](=O)[O-])ccc21,.,50µM,?,.[11.6 µM],.,.
CN1CCO/C1=C(\C(Cl)=C(Cl)Cl)[N+](=O)[O-],.,.,.,.,.,.
Cc1cc(C)cc(NC(=O)Cn2nnc(C(=O)NCc3ccccc3Cl)c2N)c1,?,.,.,.,.,.
CCc1ccc(Oc2c(C(F)(F)F)oc3c(CN4CCC(C)CC4)c(O)ccc3c2=O)cc1,.,.,.,/,.,.
CCn1nc(C)c(CCN(C)C(=O)Nc2cc(C)cc(C)c2)c1C,?,.,.,/,.,.
O=c1cc(-c2cccc(O)c2)oc2c(O)c(O)ccc12,/,/,/,/,2.8µM,/
CCOC(=O)c1c(NC(=O)CSc2nc(-c3ccc(OC)cc3)cc(C(F)(F)F)n2)sc(C)c1C,.,.,?,/,.,.
CN(C)c1cc(-c2cccc(NS(C)(=O)=O)c2)ncn1,/,/,/,/,.,/
COc1ccc(CCNC(=O)CSc2ccsc2[N+](=O)[O-])cc1OC,.,.,?,.,.,.
COc1cccc(CNC(=O)Cn2cc3c(n2)-c2c(oc(C(=O)N4CCOCC4)c2C)CC3)c1,.,.,.,/,.,.
CN1CCc2cc3c(c4c2[C@H]1[C@H](O)c1ccccc1-4)OCO3,?,.,45µM,.,?,40µM
O=[N+]([O-])c1ccc(Sc2ccncn2)c([N+](=O)[O-])c1,/,50µM,/,?,/,/
CCCCn1c(N)c(N(CC(C)C)C(=O)c2oc3ccc(Br)cc3c2C)c(=O)[nH]c1=O,?,79.4µM,/,.[11.6 µM],.,.

# Bioassay records from PubChem.
